High-throughput results (PubChem BioAssay)
Hits are enriched below; roughly 21% of the tested compounds scored in any of these assays.
Gal4-VP16 FLuc: counter-screen for ROR gamma inhibitors: Gal4-VP16 reporter. Drosophila S2 Gal4-VP16 UAS-luciferase, luminescence, 20 h. actives 3.5% (n = 310,000). Potency, µM (titrated, usually from 53.6 µM), hits mostly inhibitors;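 further: Gal4-VP16 expression switched on by copper sulfate through the metallothionein promoter; nearly all actives have a fitted effect of over 50% in size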
TDP1 cell noCPT: qHTS for Inhibitors of human tyrosyl-DNA phosphodiesterase 1 (TDP1): qHTS in cells in absence of CPT | DT40 Tdp1-/- hTDP1 cells, no CPT, ATP luminescence, 48 h | Potency, µM (doses to about 46.2 µM), usual class: inhibitors | actives 15% (n = 420,000) | AID 686978, 2013; further: nearly all actives have a fitted effect of over 55% in size
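No-CPT arm: Tdp1-/-;hTDP1 DT40 cells (400/well) plus compounds, incubated ≥48 hr at 37 °C. Readout CellTiter-Glo luminescence.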
RORgamma inh: inhibitors of mouse ROR gamma transcriptional activity. P51450. Drosophila S2 Gal4-RORgamma UAS-luciferase reporter, 20 h. Potency, µM (top dose mostly 53.6 µM), hits mostly inhibitors. actives 5.4% (n = 310,000). AID 2551; further: nearly all actives have a fitted effect of over 60% in size
Target sequence (P51450 whole entry, looked up, the tested form may be a part): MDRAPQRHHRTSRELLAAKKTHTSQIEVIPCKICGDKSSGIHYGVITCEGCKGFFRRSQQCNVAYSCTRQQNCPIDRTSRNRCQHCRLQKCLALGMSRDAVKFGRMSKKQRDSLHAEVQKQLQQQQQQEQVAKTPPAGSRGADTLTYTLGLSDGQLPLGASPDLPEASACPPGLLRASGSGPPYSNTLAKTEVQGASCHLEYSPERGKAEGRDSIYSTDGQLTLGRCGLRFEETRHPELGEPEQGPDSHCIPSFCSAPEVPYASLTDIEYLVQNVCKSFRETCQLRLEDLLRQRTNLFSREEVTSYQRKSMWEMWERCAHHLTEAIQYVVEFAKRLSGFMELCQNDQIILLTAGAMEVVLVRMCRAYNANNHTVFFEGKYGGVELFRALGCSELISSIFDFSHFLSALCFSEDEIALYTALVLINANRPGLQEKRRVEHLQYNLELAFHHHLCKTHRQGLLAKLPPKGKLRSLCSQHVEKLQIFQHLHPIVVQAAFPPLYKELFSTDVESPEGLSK
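ROR gamma transcriptional activity was tracked as Gal4-UAS luciferase output in stably transfected Drosophila Schneider cells, with compound added 1 hr before 700 uM copper sulfate induction and a 20 hr ambient-temperature incubation.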
TDP1 cell CPT: growth inhibition of DT40 Tdp1-/-;hTDP1 cells with camptothecin (screen for TDP1 inhibitors); actives 12% (n = 420,000); chicken DT40 Tdp1-/-;hTDP1 cells + 20 nM CPT, ATP luminescence, 48 h; Potency, µM (titrated, usually from 46.2 µM), most hits filed as inhibitors; further: nearly all actives have a fitted effect of over 55% in size
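Cell growth measured by CellTiter-Glo luminescence after a minimum 48 h, 37 C compound exposure with 20 nM CPT in Tdp1-knockout DT40 cells stably expressing hTDP1, seeded 400/well; qHTS titration format.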
ELG1 repair inh: blocks ELG1-dependent DNA repair in HEK293T cells; HEK293T ELG1-luciferase reporter, luminescence, 16 h; DNA damage induced by 5-fluorouridine; Potency, µM (titrated, usually from 46.1 µM), most hits filed as inhibitors; actives 2.3% (n = 330,000); further: nearly all actives have a fitted effect of over 55% in size
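HEK293T cells expressing luciferase-tagged ELG1 (2,000/well) received 5-Fluorouridine plus compound or DMSO for 16 hr at 37 °C. Luciferase was read by ONE-Glo luminescence after 30 min at room temperature.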
IL-1B inflam inh: blocks inflammasome-driven IL-1 beta release; THP-1 LPS/ATP IL-1B secretion, AlphaLISA, 16 h; hits give low values; activity change, % at 57.5 µM; AID 743279; actives 4.7% (n = 360,000); in the data active means activity change below about -50%; inconclusive means mostly about -30% to -49%
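Secreted IL-1B measured by AlphaLISA bead assay after 16 h compound exposure of THP-1 cells; compounds (final up to 57.5 uM) added 1 h before LPS (250 ng/mL) and ATP (1.25 mM) stimulation; lower signal means less secretion.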
A number is an active result; 0 = inactive; ? = inconclusive; - = no result given; [ ] = remark or other dose. Unless noted, the call rests on the fitted dose curve; in most records, active means well fitted curve in the direction sought with a large enough effect; inconclusive means small, poorly fitted or top-dose-only effect, or another doubt; inactive means no such curve, though single readings can be large; an effect the other way counts as inactive or inconclusive.

SMILES | Gal4-VP16 FLuc | TDP1 cell noCPT | RORgamma inh | TDP1 cell CPT | ELG1 repair inh | IL-1B inflam inh
Cc1csc(NC(=O)COc2ccc3c(c2)CCC3)n1 | - | 0 | - | 0 | ? | 0
O=C(COc1cccc2ccccc12)N/N=C/c1ccc(Sc2nc3ccccc3s2)o1 | 0 | 21µM | 0 | ? | 0 | 0
O=C(NNC(=O)c1ccc(Cl)c(Cl)c1)c1ccncc1 | - | 0 | - | 0 | - | 0
CCOC(=O)c1cccc(NC(=O)CCCn2c(C)c3cnn(-c4ccccc4)c(=O)c3c2C)c1 | - | 16.4µM | - | 18.4µM | - | -
CCOc1ccc2c(c1)OC(c1ccc(OC)cc1)(C(F)(F)F)NC2=O (stereo unspecified) | 0 | 3.26µM | 0 | 3.26µM | ? | 0
Cc1cc(O)c(C(C)C)cc1N=Cc1cc([N+](=O)[O-])ccc1O | ? | 16µM | 10µM | 23µM | 0 | 0
O=C(NCc1ccccc1Cl)c1ccc2c(c1)SC1=NS(=O)(=O)CCN12 | 0 | ? | ? | ? | 0 | ?
CCn1c(C)c(C)c2cc(C(=O)NCc3cccc(C)c3)ccc21 | - | ? | - | 23µM | - | -
CCCN1CCC(N(C)CCc2ccc(OC)c(OC)c2)CC1 | 0 | 0 | 0 | 0 | 0 | 0
Fc1ccc(Nc2ncnc3onc(-c4ccc(Cl)cc4)c23)cc1Cl | - | 18µM | - | ? | - | -
Cc1ccc(OCc2ccc(C(=O)N3CCOCC3)cc2)cc1C | 0 | 20.6µM | 0 | 16.4µM | ? | 0
COC(=O)C1=CN(C)C=C(C(=O)OC)C1c1ccc(O)c(OC)c1 | 0 | 0 | 0 | 0 | ? | 0
CCc1cccc(NC(=O)c2ccc3c(c2)c(C)c(C)n3Cc2ccc(F)cc2)c1 | - | ? | - | 15µM | - | -
Cc1nnc(SCC(=O)N2c3ccccc3Sc3ccccc32)n1N | 0 | 0 | ? | 0 | 0 | 0
CN1CCC(N2CCN(C3CN(Cc4cn(Cc5cccc(C(F)(F)F)c5)nn4)S(=O)(=O)C3)CC2)CC1 (stereo unspecified) | - | 0 | - | 0 | - | 0
O=C([C@H]1O[C@@H](n2ccc(=O)[nH]c2=O)[C@H](O)[C@@H]1O)N1CCN(Cc2ccccn2)CC1 | - | 0 | - | 0 | - | 0
Cc1ccc(NC(=O)CN(C)C2CCCCC2)cc1Cl | 0 | ? | 0 | 0 | 0 | ?
COC(=O)C/C=C\[C@@H](C)[C@@H]1C=C[C@H](OC(C)=O)[C@H](COC(C)=O)O1 | 0[10 µM] | - | 0[10 µM] | - | - | -
CCc1nn2c(=O)cc(COC(=O)C3CCCCC3)nc2s1 | - | 0 | - | 0 | - | -
Cc1cc(C(=O)NCc2ccccc2Cl)c2c(C)nn(-c3cccc(F)c3)c2n1 | - | 21µM | - | ? | - | -
COc1ccc(-n2c(/C=C/c3cccc4ccccc34)nc3ccccc3c2=O)cc1OC | - | 14.6µM | - | ? | - | -
CCc1ccc(CNC(=O)c2c3c(nc4ccccc24)C(=O)N(C2CCCCC2)C3)cc1 | - | 16.4µM | - | ? | - | -
O=C(NCCN1CCOCC1)c1ccc(Cl)c(S(=O)(=O)NCc2ccccc2)c1 | - | 0 | - | 0 | 0 | 0
COc1ccc(-n2nc(C(N)=O)nc2-c2ccccc2)cc1 | 0 | 0 | 0 | 0 | 0 | 0
Cc1cc(/C=N/NC(=O)c2c(Br)cnn2C)c(C)n1-c1cccc(Br)c1 | 7.08µM | ? | 6.31µM | ? | ? | 0
SMILES | Gal4-VP16 FLuc | TDP1 cell noCPT | RORgamma inh | TDP1 cell CPT | ELG1 repair inh | IL-1B inflam inh
CC1=C(C(=O)N2CCOCC2)CC(CC(=O)NC2CCCCC2)C(=O)N1CCCN1CCCC1=O (stereo unspecified) | - | 0 | - | 0 | - | 0
CCN(CC)CCSc1nc2c([nH]1)c(=S)n(C)c(=O)n2C | - | 5.2µM | - | 4.1µM | - | 0
CCOC(=O)C1=C[C@@H](C(C)(C)C)N(S(=O)(=O)c2ccc(C)cc2)[C@H]1c1ccccc1Cl | - | ? | - | ? | - | 0
CCOc1ccc(NC(=O)Nc2cccc(C(=O)O)c2)cc1 | 5µM | ? | 5µM | 0 | ? | 0
O=S(=O)(c1ccc2c(c1)OCCO2)N1CCC(c2nc3ccc(Cl)cc3[nH]2)CC1 | 0 | 12µM | 0 | 8.2µM | 18µM | -72
O=c1c2ccccc2[nH]c(=S)n1CCN1CCN(Cc2ccccc2)CC1 | ? | 0 | 35.5µM | 0 | 0 | 0
c1ccc(COc2ccccc2CNC2CCCC2)cc1 | 0 | ? | ? | ? | ? | -70
COc1ccc(N(CC(=O)NC2CCCCC2)C(=O)c2ccc(C)s2)cc1OC | 0 | 0 | 0 | 0 | 0 | 0
Cc1ccc(/C=N/NC(=O)CSc2nnc(-c3ccc(Cl)cc3)n2-c2ccccc2)o1 | 0 | ? | 0 | ? | ? | 0
O=C(Nc1ccccn1)c1ccc(C(=O)Nc2ccccn2)cc1 | 0 | 0 | 0 | 0 | ? | 0
OC(c1cccc(CN2CCCCC2)c1)c1ncc(-c2cccc(C(F)(F)F)c2)[nH]1 (stereo unspecified) | - | 21µM | - | 15µM | - | 0
CC1CCC(NC(=O)COc2ccc(C(=O)c3ccccc3)cc2)CC1 (stereo unspecified) | ? | 10.3µM | ? | ? | 0 | -64.8
CCCCC/C=C\C\C=C/C=C/C=C/[C@@H](SC[C@H](N)C(=O)NCC(=O)O)[C@@H](O)CCCC(=O)O | - | 0[0.628 µM] | - | 0[0.628 µM] | - | -
COc1ccc(CC2(CO)CCN(Cc3cnn(-c4ccc(F)cc4)c3)CC2)cc1 | 0 | ? | 0 | 0 | ? | 0
Cc1onc(-c2ccccc2)c1C(=O)OCC(=O)Nc1ccccc1Cl | - | 18µM | - | ? | - | 0
Cc1ccc(S(=O)(=O)N2CCCC2C(=O)Nc2ccc(Br)cc2)cc1 (stereo unspecified) | - | 15µM | - | ? | - | -
COc1ccc(NC(=O)C2(C)CCN2Cc2ccccc2Cl)cc1OC (stereo unspecified) | - | 8.2µM | - | 9.2µM | - | ?
CN(C)CCOC(=O)c1ccc2[nH]c3c(c2c1)CSCC3 | 0 | 0 | 0 | 0 | ? | -73.7
C=CCOC(=O)[C@H](O)[C@@H](O)C(=O)OCC=C | 0 | - | 0 | - | - | -
COC(=O)C1=C(O)/C(=C\c2ccc(OCC(=O)Nc3ccc(OC)cc3)cc2)N=C1C | 0 | 0 | 0 | 0 | 0 | 0
CC(C)Cn1c(C(C)C)nc([N+](=O)[O-])c1S(=O)(=O)c1ccc(F)cc1 | ? | 3.26µM | 11.2µM | 2.31µM | ? | -89.2
CC(=O)c1ccc(F)c(-c2cc(C)cc3c2OC(CNC(=O)C[C@@H]2C[C@@H](C)NC(=S)N2)C3)c1 (stereo partly specified) | - | 0 | - | 0[9.04 µM] | - | -
CC(=O)c1ccccc1-c1ccc2c(c1)CC(CNC(=O)c1cc(C)on1)O2 (stereo unspecified) | - | ? | - | 0[9.04 µM] | - | -
Cc1ccc(CNC(=O)CSCc2ccccc2)cc1 | 0 | 0 | 0 | 0 | 0 | 0
Cc1cc(N2CCC(C(N)=O)CC2)nc(-c2ccccc2)n1 | 0 | 0 | 0 | 0 | ? | 0
CC(C)c1ccc(NC(=S)Nc2ccc3[nH]c(=O)[nH]c3c2)cc1 | ? | 0 | ? | 0 | 0 | 0
CC1CCCC(C)N1C(=O)CSc1nnc(-c2c[nH]c3ccccc23)o1 (stereo unspecified) | 0 | 16µM | 0 | ? | ? | 0
CC1CCCC(C)N1CC(O)Cn1c2ccccc2c2ccccc21 (stereo unspecified) | 0 | 2.6µM | 0 | 1.8µM | 0 | 0
